Reference: PubChem BioAssay (Tox21)
Inconclusive results are not listed. Where a call stands in place of a potency, no number is given. Active and inactive are the calls of the source. Unless noted, the call rests on the fitted dose curve; in most records, active means well fitted curve in the direction sought with a large enough effect in the repeat runs; inconclusive means weak or mixed curves; inactive means no such curve, though single readings can be large; an effect the other way counts as inactive or inconclusive.

Legend:
[1] = qHTS assay to identify small molecule antagonists of the retinoid acid receptor (RAR) signaling pathway - cell viability counter screen (AID 1159551); further: nearly all actives have a fitted effect of over 35% in size
Procedure, shortened: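 C3RL4 cells were seeded overnight at 37 C, then treated with compounds plus 1 uM (final) retinol for 6 h at 37 C. Viability was read as ATP by CellTiter-Glo luminescence after 30 min at room temperature.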

[2] = qHTS assay to identify small molecule antagonists of the estrogen related receptor (ERR) signaling pathway from Tox21 library - cell viability counter screen (AID 1224834); further: nearly all actives have a fitted effect of over 30% in size
Procedure, shortened: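 ERR reporter cells were plated 6 h before compound addition, then exposed to test compounds in DMSO for 17.5 h at 37 C. Viability was read as CellTiter-Fluor fluorescence after a 30-minute incubation at 37 C.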

[3] = target: Luciferin 4-monooxygenase (Photinus pyralis) (UniProt P08659); test: qHTS assay to identify small molecule inhibitors of firefly luciferase (AID 1224835); further: nearly all actives have a fitted effect of over 25% in size; further: potency means the concentration at half of the fitted maximal effect
Luciferin 4-monooxygenase (Photinus pyralis), sequence (P08659 whole entry, looked up): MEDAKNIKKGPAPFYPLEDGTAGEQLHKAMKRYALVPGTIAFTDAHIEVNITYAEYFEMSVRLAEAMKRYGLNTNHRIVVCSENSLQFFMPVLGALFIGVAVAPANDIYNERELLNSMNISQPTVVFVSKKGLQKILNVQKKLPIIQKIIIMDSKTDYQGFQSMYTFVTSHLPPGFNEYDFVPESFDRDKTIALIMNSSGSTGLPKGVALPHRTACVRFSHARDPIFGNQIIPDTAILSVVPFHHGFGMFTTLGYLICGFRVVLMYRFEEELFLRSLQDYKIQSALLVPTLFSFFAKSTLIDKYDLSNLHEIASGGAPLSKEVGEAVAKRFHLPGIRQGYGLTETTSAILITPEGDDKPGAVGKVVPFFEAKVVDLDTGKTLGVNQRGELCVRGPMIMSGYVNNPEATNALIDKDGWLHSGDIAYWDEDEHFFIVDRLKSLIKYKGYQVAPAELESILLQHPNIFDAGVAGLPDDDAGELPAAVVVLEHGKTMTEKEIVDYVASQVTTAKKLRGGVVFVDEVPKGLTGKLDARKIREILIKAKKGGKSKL
Procedure, shortened: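 Quantitative HTS format; KM concentrations of both substrates. Purified P. pyralis FLuc activity quantified from luminescence images.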

[4] = qHTS assay to identify small molecule agonists of the constitutive androstane receptor (CAR) signaling pathway - cell viability counter screen (AID 1224836); further: series mostly up to about 92 µM; nearly all actives have a fitted effect of over 45% in size
Procedure, shortened: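 Cell viability multiplexed with the CAR agonist screen: CellTiter-Fluor fluorescence after 23 hr at 37 C. HepG2-CYP2B6-hCAR cells got compounds at 15 concentrations with PK11195 at 0.75 uM final.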

[5] = qHTS assay to identify small molecule antagonists of the constitutive androstane receptor (CAR) signaling pathway - cell viability counter screen (AID 1224837); further: series mostly up to about 92 µM; nearly all actives have a fitted effect of over 45% in size
Procedure, shortened: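 HepG2 cells stably expressing hCAR and a CYP2B6-2.2kb reporter were plated and pre-incubated 4 hr at 37 C/5% CO2, then given compounds at 15 concentrations plus 50 nM CITCO (final). After 23 hr, viability was read by CellTiter-Fluor fluorescence.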

[6] = target: Nuclear receptor subfamily 1 group I member 3 (Homo sapiens) (UniProt Q14994); test: qHTS assay to identify small molecule antagonists of the constitutive androstane receptor (CAR) signaling pathway (AID 1224838); further: nearly all actives have a fitted effect of over 40% in size
Nuclear receptor subfamily 1 group I member 3 (Homo sapiens), sequence (Q14994 whole entry, looked up): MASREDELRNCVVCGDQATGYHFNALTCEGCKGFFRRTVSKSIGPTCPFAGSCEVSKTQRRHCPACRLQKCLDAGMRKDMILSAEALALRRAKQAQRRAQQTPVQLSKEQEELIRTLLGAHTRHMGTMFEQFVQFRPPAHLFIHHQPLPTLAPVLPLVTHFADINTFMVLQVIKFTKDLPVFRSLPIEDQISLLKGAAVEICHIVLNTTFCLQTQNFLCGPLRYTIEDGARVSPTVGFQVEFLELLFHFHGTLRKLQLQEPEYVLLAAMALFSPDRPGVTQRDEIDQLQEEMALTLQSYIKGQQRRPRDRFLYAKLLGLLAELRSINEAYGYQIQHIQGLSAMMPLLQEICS
Procedure, shortened: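 HepG2 cells stably co-transfected with hCAR and a CYP2B6-2.2kb luciferase reporter were seeded 4 h before compound addition at 15 concentrations. Cells were stimulated with 50 nM CITCO (final) for 24 h at 37 C; luciferase luminescence was then read.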

[7] = target: Nuclear receptor subfamily 1 group I member 3 (Homo sapiens) (UniProt Q14994); test: qHTS assay to identify small molecule agonists of the constitutive androstane receptor (CAR) signaling pathway (AID 1224839); further: nearly all actives have a fitted effect of over 15% in size; further: potency means the concentration at half of the fitted maximal effect
Procedure, shortened: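 Luminescent ONE-Glo read-out after 24 hr, 37 C exposure of double-stable HepG2-CYP2B6-hCAR reporter cells to a 15-point compound series, in the presence of 0.75 uM PK11195 (final).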

[8] = qHTS assay to identify small molecule agonists of the estrogen related receptor signaling pathway with the pleiotropic PPARgamma coactivator (PGC) from Tox21 10K library (AID 1224842); further: nearly all actives have a fitted effect of over 15% in size
Procedure, shortened: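 PGC/ERR reporter cells (NTP line) were seeded 2,000 per well, rested 6 h at 37 C/5% CO2, then pin-dosed with compounds in DMSO for 18 h at 37 C; luciferase read by One-Glo luminescence after 30 min at room temperature.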

[9] = target: Thyrotropin receptor (Homo sapiens) (UniProt P16473); test: qHTS assay to identify small molecule agonists of the thyroid stimulating hormone receptor (TSHR) signaling pathway (AID 1224843; calls by dose curve; further: nearly all actives have a fitted effect of over 45% in size)
Thyrotropin receptor (Homo sapiens), sequence (P16473 whole entry, looked up): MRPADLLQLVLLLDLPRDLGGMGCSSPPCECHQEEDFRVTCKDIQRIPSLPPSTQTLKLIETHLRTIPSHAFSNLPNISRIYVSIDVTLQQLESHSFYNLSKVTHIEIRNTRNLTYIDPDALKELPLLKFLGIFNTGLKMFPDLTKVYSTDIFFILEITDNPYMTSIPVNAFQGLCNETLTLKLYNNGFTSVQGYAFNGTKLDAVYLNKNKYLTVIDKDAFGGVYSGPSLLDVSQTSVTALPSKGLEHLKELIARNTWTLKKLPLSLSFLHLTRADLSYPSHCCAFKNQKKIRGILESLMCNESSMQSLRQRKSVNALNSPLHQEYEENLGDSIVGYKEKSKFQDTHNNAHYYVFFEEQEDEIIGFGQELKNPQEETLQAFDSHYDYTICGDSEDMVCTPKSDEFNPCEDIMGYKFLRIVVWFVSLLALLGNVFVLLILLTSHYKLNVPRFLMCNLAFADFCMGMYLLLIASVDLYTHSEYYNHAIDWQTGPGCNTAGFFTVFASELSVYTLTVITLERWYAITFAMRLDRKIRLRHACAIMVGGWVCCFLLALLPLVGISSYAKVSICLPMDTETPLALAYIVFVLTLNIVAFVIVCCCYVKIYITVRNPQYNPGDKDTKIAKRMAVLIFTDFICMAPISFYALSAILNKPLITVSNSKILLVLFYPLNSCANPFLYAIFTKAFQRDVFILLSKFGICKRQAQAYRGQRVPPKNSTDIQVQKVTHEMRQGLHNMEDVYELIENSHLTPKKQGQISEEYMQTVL
Procedure, shortened: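 Cell line HEK293 with TSHR; density 800/well. Exposure 30 min RT. Readout HTRF cAMP (cAMP-d2/anti-cAMP-cryptate), 1 h RT before reading.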

[10] = qHTS assay to identify small molecule antagonists of the retinoic acid receptor (RAR) signaling pathway (AID 1159552; further: nearly all actives have a fitted effect of over 50% in size)
Procedure, shortened: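 Luminescent RARE reporter read-out in C3RL4 cells: 6 hr co-treatment at 37 C of test compounds with retinol at 1 uM final. Cells plated overnight beforehand; luciferase reagent incubated 30 min at room temperature before reading.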

[11] = qHTS assay to identify small molecule agonists of the retinoic acid receptor (RAR) signaling pathway (AID 1159553); further: potency means the concentration at half of the fitted maximal effect
Procedure, shortened: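 C3RL4 cells carrying a RARE luciferase reporter were plated overnight at 37 C, then exposed to compounds in DMSO for 6 hr at 37 C and 5% CO2. Luminescence was read 30 min after luciferase reagent addition at room temperature.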

[12] = qHTS assay to identify small molecule agonists of the hypoxia (HIF-1) signaling pathway - cell viability counter screen (AID 1224844; calls by dose curve; further: nearly all actives have a fitted effect of over 50% in size)
Procedure, shortened: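 HRE-bla ME-180 cells in medium with 0.5% dialyzed FBS were preincubated 5 hrs at 37C, exposed to compounds for 17 hrs, then viability was read as CellTiter-Glo luminescence after 30 min at room temperature, in the reporter wells.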

[13] = qHTS assay to identify small molecule antagonists of the estrogen related receptor signaling pathway with the pleiotropic PPARgamma coactivator (PGC) from Tox21 10K library - cell viability counter screen (AID 1224840; active means well fitted cell-killing curve with a large enough effect in the repeat runs, not every such curve was filed as active; further: nearly all actives have a fitted effect of over 40% in size)
Procedure, shortened: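 PGC/ERR cells were seeded at 2,000 cells/well and left 6 hours at 37 C/5% CO2 before pin-tool addition of compounds in DMSO. After 17.5 hours at 37 C, CellTiter-Fluor was added and fluorescence read 30 minutes later.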

| SMILES | Potency [1] | Potency [2] | Potency [3] | Potency [4] | Potency [5] | Potency [6] | Potency [7] | Potency [8] | Potency [9] | Potency [10] | Potency [11] | Potency [12] | Potency [13] |
| --- | --- | --- | --- | --- | --- | --- | --- | --- | --- | --- | --- | --- | --- |
| CN(C)CCOC(c1ccccc1)c1ccc(Br)cc1 (stereo not given) | inactive | inactive | inactive | inactive | inactive | inactive | inactive | inactive | inactive |  |  |  |  |
| O=C(Nc1ccccc1)c1ccccc1O |  |  | 15.9 µM (active) | inactive | inactive | inactive | 27.3 µM (active) |  |  | inactive | 8.63 µM (active) | inactive |  |
| S=C([S-])NCCNC(=S)[S-].[Mn+2] | inactive | inactive | 12.6 µM (active) |  |  |  |  |  | inactive |  |  | inactive | inactive |
| Clc1ccc2c(c1)CCc1cccnc1C2=C1CCNCC1 | inactive | inactive |  |  | inactive |  | inactive |  |  |  |  | inactive |  |
| CCCCC(=O)OCC(=O)[C@H]1[C@H](C)C[C@H]2[C@@H]3C[C@H](F)C4=CC(=O)C=C[C@]4(C)[C@@]3(F)[C@@H](O)C[C@@]21C | inactive | inactive | inactive | inactive | inactive | inactive | inactive |  |  |  |  |  | inactive |
| C[C@H]1C[C@H]2[C@@H]3CCC4=CC(=O)C=C[C@]4(C)[C@@]3(Cl)[C@@H](O)C[C@]2(C)[C@@]1(O)C(=O)CO | inactive | inactive | inactive | inactive | inactive | inactive | inactive | inactive |  |  |  |  | inactive |
